Hits are enriched below; roughly 3.3% of the tested compounds scored in any of these assays.
Gli-Sufu block = Gli-Sufu pathway antagonism. inhibition, % at 5 µM. 340,000 compounds, 0.74% hits. Sufu-KO-LIGHT fibroblasts, Gli luciferase reporter luminescence;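 active = inhibition above about 55%, limit read from the data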
esBAF inh = inhibitors of esBAF chromatin remodeling in mouse ES cells; Bmi1-luciferase knock-in reporter, 24 h; 100% = twice the neutral-well signal; reporter increase, % at 12.5 µM; 350,000 compounds, 2% hits; in the data active = activation above about 40%; inconclusive = no clear call, values can overlap the other calls;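 also: a rise in the Bmi1 reporter signal indicates esBAF inhibition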
SMARCA2 activ = increases SMARCA2 function in MMTV reporter cells | activation, % at 9.1 µM | AID 652017 | MG213 cells, MMTV-luciferase reporter, dexamethasone, overnight | 370,000 compounds, 1% hits; in the data active = activation above about 7.8%
Jurkat NFkB inh = lowers PMA/ionomycin-induced NF-kB signal in Jurkat cells | PMA/ionomycin-induced NF-kB luciferase reporter, luminescence | 330,000 compounds, 0.53% hits | AID 435003 | inhibition, % at 4 µM; in the data active = inhibition above about 50%
697 NFkB inh = lowers PMA/ionomycin-induced NF-kB signal in 697 B cells. 697 B-cell NF-kB luciferase reporter, 16 h. inhibition, % at 4 µM. 330,000 compounds, 0.33% hits. AID 435022; in the data active = inhibition above about 35%
Large screens that a line does not name were inactive.

Cc1ccc2c(C)c(C(=O)N3CCN(Cc4ccc5c(c4)OCO5)CC3)oc2c1C	esBAF inh 79
OC[C@@H]1[C@@H](c2ccc(/C=C/c3ccccc3)cc2)[C@H]2CN(Cc3ccncc3)CCCCN12	none (no result: Gli-Sufu block, SMARCA2 activ, Jurkat NFkB inh, 697 NFkB inh)
COc1ccccc1CC(=O)Nc1ccc(OC)c(OC)c1	none
C/C=C/c1cnc2c(c1)C(=O)N([C@@H](C)CO)C[C@@H](C)[C@@H](CN(C)C(=O)Cc1ccccc1)O2	none (no result: Gli-Sufu block, SMARCA2 activ, Jurkat NFkB inh, 697 NFkB inh)
Cc1noc(C)c1NC(=O)Nc1ccc2c(c1)C(=O)N([C@H](C)CO)C[C@@H](C)[C@@H](CN(C)C(=O)Nc1ccccc1)OCCCC[C@@H](C)O2	none (no result: Gli-Sufu block, SMARCA2 activ, Jurkat NFkB inh, 697 NFkB inh)
O=C(NCCc1c[nH]c2ccccc12)c1cc(Cl)c2c(c1)OCO2	esBAF inh 46.6
Cc1ccc(C(=O)CSc2nnc(C3CC3)n2C2CC2)s1	esBAF inh 46.1
COCc1cccc(-c2csc(C(O)c3ccccc3)n2)c1 (stereo not drawn)	esBAF inh 53 (no result: Gli-Sufu block, Jurkat NFkB inh, 697 NFkB inh)
O=C(/C=C/c1c[nH]c2ccccc12)c1cccc2ccccc12	none
C[C@H]1CCCCO[C@@H](CN(C)S(=O)(=O)c2ccc(F)cc2)[C@@H](C)CN([C@@H](C)CO)C(=O)c2cc(NS(=O)(=O)c3ccc(F)cc3)ccc2O1	none (no result: Gli-Sufu block, SMARCA2 activ, Jurkat NFkB inh, 697 NFkB inh)
C[C@@H]1CN([C@H](C)CO)C(=O)c2cccc(NC(=O)Nc3ccc4c(c3)OCO4)c2O[C@H]1CN(C)S(=O)(=O)c1cn(C)cn1	none (no result: Gli-Sufu block, SMARCA2 activ, Jurkat NFkB inh, 697 NFkB inh)
C/C(=C\c1ccc(C(=O)O)cc1)c1ccc2c(c1)C(C)(C)CCC2(C)C	esBAF inh 46
COc1ccc(NC(=S)NCc2ccc(F)cc2)cc1	esBAF inh 42.4
O=C(c1ccccn1)N1CC[C@@H]2[C@H]1c1cc(-c3ccc(F)cc3)ccc1N[C@@H]2CO	esBAF inh 47 (no result: Gli-Sufu block, SMARCA2 activ, Jurkat NFkB inh, 697 NFkB inh)
COC(=O)c1ccc(N2OC3(C)C=CC2CC3)cc1 (stereo not drawn)	esBAF inh 63.4
Cc1ccc(NC(=O)CSc2nccn(-c3ccc4c(c3)OCCO4)c2=O)cc1	none (no result: esBAF inh)
CCC1=[N+](CC(=O)c2ccc(C)cc2)CCn2cccc21	esBAF inh 43.4 (no result: Gli-Sufu block)
O=C(O)c1n[nH]c2c1CC(C1CCCCC1)CC2 (stereo not drawn)	none (no result: esBAF inh)
C[C@H]1CN([C@@H](C)CO)C(=O)c2cccc(NC(=O)Nc3ccc4c(c3)OCO4)c2O[C@@H]1CN(C)Cc1ccc(-c2ccccc2)cc1	none (no result: Gli-Sufu block, SMARCA2 activ, Jurkat NFkB inh, 697 NFkB inh)
CCCNC(=O)Nc1ccc2c(c1)OC[C@@H](C)N(C(=O)C1CC1)C[C@H](C)[C@H](OC)CN(C)C2=O	none (no result: Gli-Sufu block, SMARCA2 activ, Jurkat NFkB inh, 697 NFkB inh)
C[C@@H]1CN([C@H](C)CO)S(=O)(=O)c2ccc(C3=CCCCC3)cc2O[C@@H]1CN(C)S(=O)(=O)c1ccc(F)cc1	none (no result: Gli-Sufu block, SMARCA2 activ, Jurkat NFkB inh, 697 NFkB inh)
Cc1cc(C(=O)CSc2ccc(F)cc2)cc(C)c1O	esBAF inh 56
CO[C@H]1CN(C)C(=O)c2ccc(NC(=O)C3CCCC3)cc2OC[C@@H](C)N(CC2CC2)C[C@@H]1C	none (no result: Gli-Sufu block, SMARCA2 activ, Jurkat NFkB inh, 697 NFkB inh)
COC(=O)c1sccc1-c1ccc(C(=O)Nc2ccccc2)o1	esBAF inh 74
Cc1cnn(-c2cc(Oc3ccccc3)ncn2)c1	esBAF inh 65
Cc1ccc(-c2csc(NC(=O)c3ccc(F)cc3)c2C(=O)O)cc1	esBAF inh 59
CC[n+]1c(/C=C2\Sc3ccccc3N2C)ccc2cccc(C)c21	Gli-Sufu block 87 (no result: esBAF inh, Jurkat NFkB inh, 697 NFkB inh)
Cc1cc(S(=O)(=O)NCCC2=CCCCC2)ccc1Br	none
CCC(=O)N1[C@@H]2CN(S(=O)(=O)c3ccccc3F)c3ccccc3[C@@H]2[C@@H]1CO	none (no result: Gli-Sufu block, SMARCA2 activ, Jurkat NFkB inh, 697 NFkB inh)
Cc1cccc(-n2nc(C(=O)c3ccco3)cc(-c3nc4ccccc4[nH]3)c2=N)c1	none
COc1ccc(-n2cccc2/C=C2/NC(=O)N(c3cccc(Cl)c3)C2=O)cc1	none (no result: esBAF inh)
O=C(NC1CC1)c1sc2ccccc2c1Cl	esBAF inh 47
CO[C@@H]1CN(C)C(=O)c2cc(NC(=O)Nc3ccc(F)cc3)ccc2OC[C@H](C)NC[C@@H]1C	none (no result: Gli-Sufu block, SMARCA2 activ, Jurkat NFkB inh, 697 NFkB inh)
C[C@@H]1CN(C(=O)c2cc(COc3cccc(C(F)(F)F)c3)on2)C[C@H](C)O1	esBAF inh 57
O=C(Nc1ccccn1)c1ccc(Cl)c(S(=O)(=O)N2CCCCCC2)c1	esBAF inh 83.4
COc1cccc(/C=N/NC(=O)c2cc3cc([N+](=O)[O-])ccc3s2)c1O	Gli-Sufu block 77 (no result: esBAF inh, Jurkat NFkB inh, 697 NFkB inh)
COc1ccccc1CNC(=O)C[C@H]1C[C@H]2c3cc(NC(=O)CN(C)C)ccc3O[C@H]2[C@@H](CO)O1	none (no result: Gli-Sufu block, SMARCA2 activ, Jurkat NFkB inh, 697 NFkB inh)
COc1cc(/C=N/NC(=O)c2ccoc2C)ccc1O	none (no result: esBAF inh)
Cn1c(CCNC(=O)c2ccco2)nc2cc(NC(=O)c3ccco3)ccc21	esBAF inh 51
CCN(CCn1cccn1)C(=O)c1cc(COc2cc(C)ccc2C)on1	esBAF inh 70
COc1ccc(C(=O)NNC(=O)c2cccc3ccccc23)cc1	esBAF inh 53.6 (no result: Jurkat NFkB inh, 697 NFkB inh)
Cc1ccc(C(=O)NCCn2cc(SCC(=O)Nc3cc(C)on3)c3ccccc32)cc1	esBAF inh 58

High-throughput results from PubChem BioAssay.
